The campaign covered roughly 5,500 compounds. About 2,000 (36%) were called active. Inconclusive results (about 18%) are left out. Cut-off read from the data, not from the text of the source: active = normalized growth mostly below about 0.91 (no sharp cut-off); inconclusive = no clear call, values can overlap the other calls; inactive = mostly above about 0.92. Some of the results follow.
Test: chemical genetic growth profiling, strain panel (AID 1159580);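 note: tested at 20 µM; growth read once vehicle control cultures reached saturation at 30 °C; 1 = growth at the plate median or of vehicle wells; lower values mean less growth of the strain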
Conditions: growth OD

Measured: normalized growth

O=c1cc(-c2cc(O)c(O)c(O)c2)oc2cc(O)cc(O)c12
inactive: S. cerevisiae deletion strains, locus YJR075W, strain HOC1, stronger effect = lower value 1.02 | S. cerevisiae deletion strains, locus YKL009W, strain mrt4, stronger effect = lower value 0.99 | S. cerevisiae deletion strains, locus YKL068W, stronger effect = lower value 0.962 | S. cerevisiae deletion strains, locus YKL085W, strain MDH1 (second series), stronger effect = lower value 0.996 | S. cerevisiae deletion strains, locus YKL085W, strain MDH1, stronger effect = lower value 0.996 | S. cerevisiae deletion strains, locus YKL160W, strain elf1, stronger effect = lower value 0.934 | S. cerevisiae deletion strains, locus YKL190W, strain CNB1, stronger effect = lower value 0.992 | S. cerevisiae deletion strains, locus YKR001C, strain vps1, stronger effect = lower value 0.986 | S. cerevisiae deletion strains, locus YKR026C, strain gcn3, stronger effect = lower value 1.01 | S. cerevisiae deletion strains, locus YKR091W, strain srl3, stronger effect = lower value 1.01 | S. cerevisiae deletion strains, locus YLL001W, strain dnm1, stronger effect = lower value 0.961 | S. cerevisiae deletion strains, locus YLL026W, stronger effect = lower value 1.01 | S. cerevisiae deletion strains, locus YLL041C, strain sdh2, stronger effect = lower value 1 | S. cerevisiae deletion strains, locus YLR027C, strain aat2, stronger effect = lower value 0.974 | S. cerevisiae deletion strains, locus YLR039C, strain RIC1, stronger effect = lower value 0.966 | S. cerevisiae deletion strains, locus YLR058C, strain SHM2, stronger effect = lower value 0.999 | S. cerevisiae deletion strains, locus YLR102C, strain apc9, stronger effect = lower value 0.995 | S. cerevisiae deletion strains, locus YLR113W, strain HOG1, stronger effect = lower value 0.998 | S. cerevisiae deletion strains, locus YLR221C, strain rsa3, stronger effect = lower value 0.928 | S. cerevisiae deletion strains, locus YLR258W, strain gsy2, stronger effect = lower value 0.967 | S. cerevisiae deletion strains, locus YLR262C, strain YPT6 (second series), stronger effect = lower value 0.905 | S. cerevisiae deletion strains, locus YLR262C, strain YPT6, stronger effect = lower value 1.05 | S. cerevisiae deletion strains, locus YLR268W, strain sec22, stronger effect = lower value 0.976 | S. cerevisiae deletion strains, locus YLR320W, strain mms22, stronger effect = lower value 0.897 | S. cerevisiae deletion strains, locus YLR330W, strain CHS5, stronger effect = lower value 0.994 | S. cerevisiae deletion strains, locus YLR342W, strain FKS1 (second series), stronger effect = lower value 0.986 | S. cerevisiae deletion strains, locus YLR342W, strain FKS1, stronger effect = lower value 0.964 | S. cerevisiae deletion strains, locus YLR357W, strain rsc2, stronger effect = lower value 0.856 | S. cerevisiae deletion strains, locus YLR370C, strain arc18, stronger effect = lower value 0.924 | S. cerevisiae deletion strains, locus YLR371W, strain rom2, stronger effect = lower value 0.985 | S. cerevisiae deletion strains, locus YLR384C, strain iki3, stronger effect = lower value 0.993 | S. cerevisiae deletion strains, locus YLR418C, strain cdc73, stronger effect = lower value 1.02 | S. cerevisiae deletion strains, locus YML016C, strain PPZ1, stronger effect = lower value 0.994 | S. cerevisiae deletion strains, locus YML032C, strain rad52, stronger effect = lower value 0.999 | S. cerevisiae deletion strains, locus YML120C, strain ndi1, stronger effect = lower value 0.948 | S. cerevisiae deletion strains, locus YML124C, strain tub3, stronger effect = lower value 0.998 | S. cerevisiae deletion strains, locus YMR058W, strain fet3, stronger effect = lower value 0.941 | S. cerevisiae deletion strains, locus YMR078C, strain ctf18, stronger effect = lower value 0.998 | S. cerevisiae deletion strains, locus YMR125W, strain sto1, stronger effect = lower value 1.03 | S. cerevisiae deletion strains, locus YMR129W, stronger effect = lower value 1.01 | S. cerevisiae deletion strains, locus YMR205C, strain PFK2, stronger effect = lower value 0.961 | S. cerevisiae deletion strains, locus YMR223W, strain ubp8, stronger effect = lower value 0.964 | S. cerevisiae deletion strains, locus YMR231W, strain pep5, stronger effect = lower value 1 | S. cerevisiae deletion strains, locus YMR263W, strain SAP30, stronger effect = lower value 0.999 | S. cerevisiae deletion strains, locus YMR307W, strain GAS1, stronger effect = lower value 1.09 | S. cerevisiae deletion strains, locus YNL067W, strain RPL9B, stronger effect = lower value 1.01 | S. cerevisiae deletion strains, locus YNL071W, strain lat1, stronger effect = lower value 0.979 | S. cerevisiae deletion strains, locus YNL128W, strain TEP1, stronger effect = lower value 0.953 | S. cerevisiae deletion strains, locus YNL183C, strain NPR1, stronger effect = lower value 0.966 | S. cerevisiae deletion strains, locus YNL233W, strain BNI4, stronger effect = lower value 1.01 | S. cerevisiae deletion strains, locus YNL248C, strain rpa49, stronger effect = lower value 1.02 | S. cerevisiae deletion strains, locus YNL250W, strain rad50, stronger effect = lower value 0.966 | S. cerevisiae deletion strains, locus YNL271C, strain bni1, stronger effect = lower value 0.978 | S. cerevisiae deletion strains, locus YNL298W, strain CLA4, stronger effect = lower value 0.985 | S. cerevisiae deletion strains, locus YNL307C, strain MCK1, stronger effect = lower value 1.01 | S. cerevisiae deletion strains, locus YNL322C, strain KRE1 (second series), stronger effect = lower value 0.991 | S. cerevisiae deletion strains, locus YNR049C, strain mso1, stronger effect = lower value 1.01 | S. cerevisiae deletion strains, locus YNR052C, strain pop2, stronger effect = lower value 0.999 | S. cerevisiae deletion strains, locus YOL006C, strain TOP1, stronger effect = lower value 1.08 | S. cerevisiae deletion strains, locus YOL012C, strain htz1 0.547 | S. cerevisiae deletion strains, locus YOL147C, strain pex11, stronger effect = lower value 1.01 | S. cerevisiae deletion strains, locus YOR001W, strain rrp6, stronger effect = lower value 0.987 | S. cerevisiae deletion strains, locus YOR061W, strain CKA2, stronger effect = lower value 0.997 | S. cerevisiae deletion strains, locus YOR069W, strain VPS5, stronger effect = lower value 1 | S. cerevisiae deletion strains, locus YOR070C, strain gyp1, stronger effect = lower value 0.962 | S. cerevisiae deletion strains, locus YOR080W, strain dia2, stronger effect = lower value 0.993 | S. cerevisiae deletion strains, locus YOR083W, strain WHI5, stronger effect = lower value 0.916 | S. cerevisiae deletion strains, locus YOR106W, strain vam3, stronger effect = lower value 0.926 | S. cerevisiae deletion strains, locus YOR136W, strain idh2, stronger effect = lower value 0.995 | S. cerevisiae deletion strains, locus YOR144C, strain elg1, stronger effect = lower value 1.01 | S. cerevisiae deletion strains, locus YOR184W, strain ser1, stronger effect = lower value 1.01 | S. cerevisiae deletion strains, locus YOR231W, strain MKK1, stronger effect = lower value 1.04 | S. cerevisiae deletion strains, locus YOR265W, strain rbl2, stronger effect = lower value 0.99 | S. cerevisiae deletion strains, locus YOR270C, strain vph1, stronger effect = lower value 0.888 | S. cerevisiae deletion strains, locus YOR290C, strain snf2, stronger effect = lower value 0.942 | S. cerevisiae deletion strains, locus YOR316C, strain cot1, stronger effect = lower value 0.987 | S. cerevisiae deletion strains, locus YPL051W, strain arl3, stronger effect = lower value 0.931 | S. cerevisiae deletion strains, locus YPL055C, strain LGE1, stronger effect = lower value 1.03 | S. cerevisiae deletion strains, locus YPL078C, strain atp4, stronger effect = lower value 0.98 | S. cerevisiae deletion strains, locus YPL106C, strain sse1, stronger effect = lower value 0.929 | S. cerevisiae deletion strains, locus YPL240C, strain hsp82, stronger effect = lower value 1.01 | S. cerevisiae deletion strains, locus YPL256C, strain CLN2, stronger effect = lower value 1.06 | S. cerevisiae deletion strains, locus YPR119W, strain clb2, stronger effect = lower value 1.01 | S. cerevisiae deletion strains, locus YPR141C, strain kar3, stronger effect = lower value 0.971 | S. cerevisiae deletion strains, locus YPR163C, strain tif3, stronger effect = lower value 0.988 | S. cerevisiae deletion strains, locus YPR167C, strain met16, stronger effect = lower value 1.01 | S. cerevisiae deletion strains, strain wtn01, stronger effect = lower value 1 | S. cerevisiae strains, strain wild type, stronger effect = lower value 0.996
active: S. cerevisiae deletion strains, locus YNL209W, strain ssb2, stronger effect = lower value 0.875

Source: PubChem BioAssay AID1159580 (chemical genetic matrix, 2015)
